Source: the supplement of paper PMC13380429

Test system: Vero E6 infected with SARS-CoV-2
Assay: inhibition of SARS-CoV-2 cytopathic effect; higher = more antiviral protection, active = above 15
Settings: 48 h

Measured: inhibition of SARS-CoV-2 cytopathic effect

Fc1ccc(C(OCCN2CCN(C/C=C/c3ccccc3)CC2)c2ccc(F)cc2)cc1
inactive: 1 nM 1.02% | 8.33 nM 1.01% | 100 nM 3.35% | 833.33 nM 1.4% | 10000 nM 0.32%

CCN(CC)S(=O)(=O)c1ccc(C(=O)O)cc1 [etebenecid]
inactive: 1 nM -3.2% | 8.33 nM 1.54% | 100 nM 0.48% | 833.33 nM 1.89% | 10000 nM 2.73%

Nc1ncnc2c1ncn2[C@@H]1O[C@H](COP(=O)(O)O)[C@@H](O)[C@H]1O [adenosine-phosphate]
inactive: 1 nM -6.5% | 8.33 nM -1.98% | 100 nM -4.25% | 833.33 nM -3.83% | 10000 nM -12.6%

O=c1c2ccccc2[se]n1-c1ccccc1 [ebselen]
inactive: 1 nM 0.19% | 8.33 nM 3.3% | 100 nM 2.73% | 833.33 nM 3.17% | 10000 nM -3.01%

CCS(=O)(=O)N(C)[C@H]1c2cc(C#N)ccc2OC(C)(C)[C@@H]1O [chromanol-293B-(-)-[3R,4S]]
inactive: 1 nM 0.15% | 8.33 nM -2.19% | 100 nM 0.8% | 833.33 nM 1.12% | 10000 nM -1.64%

Cc1ccc(Nc2c(F)cccc2Cl)c(CC(=O)O)c1 [lumiracoxib]
inactive: 1 nM -0.15% | 8.33 nM -0.84% | 100 nM -0.33% | 833.33 nM 0.6% | 10000 nM -0.38%

Cc1cc([C@@H](C)Nc2ccccc2C(=O)O)c2nc(N3CCOCC3)cc(=O)n2c1
inactive: 1 nM -0.68% | 8.33 nM -0.79% | 100 nM -4.63% | 833.33 nM -7.74% | 10000 nM -2.98%
